Test results: PubChem BioAssay (Tox21)
Inconclusive results are not listed. The source made the active and inactive calls. Unless noted, calls follow the shape of the dose curve; as a rule, active = well fitted curve in the direction sought with a large enough effect in the repeat runs; inconclusive = weak or mixed curves; inactive = no such curve, though single readings can be large; an effect the other way counts as inactive or inconclusive.

Tests used:
[1] = qHTS assay to identify small molecule agonists of the sonic hedgehog signaling (Shh) pathway (AID 1259368; calls by dose curve;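 also: NIH/3T3-derived 3T3Gli1-Luc cells carrying a stable Gli1-driven firefly luciferase reporter; series mostly up to about 92 µM; nearly all actives have a fitted effect of over 15% in size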)
Summary of the method: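 NIH/3T3-derived 3T3Gli1-Luc cells with stably integrated Gli1-driven firefly luciferase, 2,000 cells/well, compounds added after 4 hr. Incubated 24 hr at 37C, 5% CO2; luminescence read after 30 min with luciferase reagent at room temperature.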

[2] = qHTS assay to identify small molecule agonists of the androgen receptor (AR) signaling pathway in the presence of an antagonist - cell viability counter screen (AID 1259379);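 also: MDA-kb2 human breast cancer cells carrying an MMTV luciferase reporter; series mostly up to about 92 µM; nearly all actives have a fitted effect of over 25% in size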
Summary of the method: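 MDA-kb2 cells (MMTV-luciferase, AR/GR), 3,000/well, 5 h attachment, then 3.0 µM nilutamide (final) and compounds at 15 concentrations. Viability by CellTiter-Fluor fluorescence after 16 h at 37 °C, 0% CO2, in the reporter wells.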

[3] = qHTS assay to identify small molecule agonists of the estrogen receptor beta (ER-beta) signaling pathway - cell viability counter screen (AID 1259380); also: nearly all actives have a fitted effect of over 30% in size
Summary of the method: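 ER-beta-UAS-bla HEK293T cells in medium with 2% charcoal-stripped FBS, pre-incubated 6 hr, then treated 16 hr at 37C. Cytotoxicity read in the same wells by CellTiter-Glo luminescence after 30 min at room temperature.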

[4] = qHTS assay to identify small molecule antagonists of the estrogen receptor beta (ER-beta) signaling pathway - cell viability counter screen (AID 1259382);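 also: HEK293T cells carrying ER-beta-UAS-bla reporter stimulated with estradiol; series mostly up to about 92 µM; nearly all actives have a fitted effect of over 55% in size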
Summary of the method: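 ER-beta-UAS-bla HEK293T cells in 2% charcoal-stripped FBS medium, treated with compound plus 1 nM 17-beta-estradiol for 16 h at 37C. Viability read by CellTiter-Glo luminescence after 30 min at room temperature in the same wells.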

[5] = molecular target: Estrogen receptor (Homo sapiens) (UniProt P03372); test: qHTS assay to identify small molecule agonists of the estrogen receptor alpha (ER-alpha) signaling pathway in the presence of an antagonist (AID 1259383; calls by dose curve; also: top concentration of the series differs between compounds; nearly all actives have a fitted effect of over 15% in size)
Summary of the method: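 VM7Luc4E2 cells express endogenous full-length ER-alpha with an ERE-luciferase reporter and were hormone-deprived for 5 days. Compounds at 15 concentrations were added with 10.0nM ICI-182,780 for 22hr at 37C. Luminescence was read with ONE-Glo.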

[6] = qHTS assay to identify small molecule agonists of the estrogen receptor alpha (ER-alpha) signaling pathway in the presence of an antagonist - cell viability counter screen (AID 1259386);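 also: series mostly up to about 92 µM; cells exposed to compounds for 22 h at 37 °C before the viability read; nearly all actives have a fitted effect of over 30% in size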
Summary of the method: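 Cell viability in VM7Luc4E2 cells (endogenous full-length ER-alpha) measured by CellTiter-Fluor fluorescence in the same wells as the luciferase screen. Cells pre-cultured 5 days in charcoal-stripped serum, then treated 22 h with compounds at 15 concentrations plus 10.0nM ICI-182,780.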

[7] = molecular target: Progesterone receptor (Homo sapiens) (UniProt P06401); test: qHTS assay to identify small molecule agonists of the progesterone receptor (PR) signaling pathway (AID 1346784; calls by dose curve; also: nearly all actives have a fitted effect of over 30% in size)
Summary of the method: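 Using charcoal-stripped serum (2%) to limit endogenous steroids, PR-UAS-bla HEK 293T cells received compounds for 16 hr at 37C after 6 hr plating; beta-lactamase FRET fluorescence was recorded following 2 hr substrate loading at room temperature.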

[8] = molecular target: Progesterone receptor (Homo sapiens) (UniProt P06401); test: qHTS assay to identify small molecule antagonists of the progesterone receptor (PR) signaling pathway (AID 1346795; active = well fitted inhibition curve with a large enough effect in the signal ratio in the repeat runs, not every such curve was filed as active; the % refers to the signal ratio)
Summary of the method: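 Inhibition of R5020-induced (1 nM final) beta-lactamase reporter signal in PR-UAS-bla HEK293T cells was scored by FRET fluorescence after overnight (16 hr) compound treatment.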

[9] = qHTS assay to identify small molecule antagonists of the progesterone receptor (PR) signaling pathway - cell viability counter screen (AID 1346798); also: series mostly up to about 92 µM; nearly all actives have a fitted effect of over 50% in size
Summary of the method: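 ATP content as viability readout: CellTiter-Glo luminescence, 30 min room temperature, in PR-UAS-bla HEK293T cells after 16 hr compound/R5020 treatment at 37C and 5% CO2.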

[10] = qHTS assay to identify small molecule agonists of the progesterone receptor (PR) signaling pathway - cell viability counter screen (AID 1346799; calls by dose curve; also: nearly all actives have a fitted effect of over 45% in size)
Summary of the method: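 Cytotoxicity in PR-bla HEK293T cells: 16 h compound, 37C; CellTiter-Glo added post-FRET read; luminescence after 30 min RT.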

[11] = qHTS assay to identify small molecule antagonists of the TGF-beta/Smad signaling pathway - cell viability counter screen (AID 1346824); also: nearly all actives have a fitted effect of over 50% in size
Summary of the method: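 Cytotoxicity counter-screen run in the same wells as the beta-lactamase Smad reporter read: CellTiter-Glo luminescence after 30 min at room temperature. HEK 293T SBE-bla cells had 5 hr compound exposure at 37 C with TGF-beta1 (0.25 ng/mL stock).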

[12] = qHTS assay to identify small molecule agonists of the TGF-beta/Smad signaling pathway - cell viability counter screen (AID 1346829); also: top concentration of the series differs between compounds; nearly all actives have a fitted effect of over 45% in size
Summary of the method: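 Luminescence from CellTiter-Glo, read after a 30 min room-temperature incubation, gives cell viability of SBE-bla HEK 293T cells treated 5 hr with compounds at 37 C.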

[13] = qHTS assay to identify small molecule agonists of the TGF-beta/Smad signaling pathway (AID 1346859; active = well fitted activation curve with a large enough effect in the signal ratio in the repeat runs, not every such curve was filed as active; the % refers to the signal ratio; also: series mostly up to about 77 µM)
Summary of the method: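 Stable Smad binding element-beta-lactamase HEK 293T cells; 5 hr compound exposure at 37 C under 5% CO2; 2 hr room-temperature substrate step; fluorescence excited at 405 nm, collected at 460 nm and 530 nm.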

[14] = molecular target: Thyrotropin-releasing hormone receptor (Homo sapiens) (UniProt P34981); test: qHTS assay to identify small molecule antagonists of the thyrotropin-releasing hormone receptor (TRHR) signaling pathway (AID 1346877; active = well fitted inhibition curve with a large enough effect in the repeat runs, not every such curve was filed as active; also: series mostly up to about 51 µM)
Summary of the method: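 TRHR-expressing HEK293 cells loaded with calcium dye for 2 h at 37 C; compounds pre-incubated 5 min at room temperature before TRH challenge at 1 nM final. Intracellular calcium fluorescence read kinetically for 3 min; 15 concentrations in triplicate.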

[15] = qHTS assay to identify small molecule agonists or antagonists of the thyroid stimulating hormone receptor (TSHR) signaling pathway - wild type cell line counter screen (AID 1259384; calls by dose curve)
Summary of the method: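 Counter screen in untransfected Hek293: compounds (15-point titration, triplicate) plus phosphodiesterase inhibitor Ro20-1724 added after 18 h plating; 30 min RT. Intracellular cAMP via competitive d2/cryptate immunoassay, 1 h incubation.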

[16] = molecular target: Thyrotropin receptor (Homo sapiens) (UniProt P16473); test: qHTS assay to identify small molecule antagonists of the thyroid stimulating hormone receptor (TSHR) signaling pathway (AID 1259385; calls by dose curve; also: nearly all actives have a fitted effect of over 20% in size)
Summary of the method: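 Antagonist mode: compound-treated TSHR-expressing HEK293 cells were stimulated with 1.5 ng/mL TSH (final) in presence of Ro20-1724 for 30 min at RT. HTRF cAMP detection after 1 h; each compound tested at 15 concentrations, triplicate.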

[17] = molecular target: Estrogen receptor beta (Homo sapiens) (UniProt Q92731); test: qHTS assay to identify small molecule agonists of the estrogen receptor beta (ER-beta) signaling pathway (AID 1259377; active = well fitted activation curve with a large enough effect in the signal ratio in the repeat runs, not every such curve was filed as active; the % refers to the signal ratio)
Summary of the method: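 In HEK293T cells bearing a UAS-beta-lactamase reporter under ER-beta control, DMSO-delivered compounds were incubated for 16 hr at 37C. Activity was detected as fluorescence 2 hours after LiveBLAzer B/G FRET substrate addition.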

[18] = molecular target: Estrogen receptor beta (Homo sapiens) (UniProt Q92731); test: qHTS assay to identify small molecule antagonists of the estrogen receptor beta (ER-beta) signaling pathway (AID 1259378; active = well fitted inhibition curve with a large enough effect in the signal ratio in the repeat runs, not every such curve was filed as active; the % refers to the signal ratio)
Summary of the method: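 Antagonist mode: compounds added to beta-lactamase reporter HEK293T ER-beta-UAS cells stimulated with E2 (1nM final), 16 hr at 37C. LiveBLAzer B/G FRET substrate, 2 hours room temperature, fluorescence read-out.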

[19] = molecular target: Androgen receptor (Homo sapiens) (UniProt P10275); test: qHTS assay to identify small molecule agonists of the androgen receptor (AR) signaling pathway in the presence of an antagonist (AID 1259381; calls by dose curve; also: nearly all actives have a fitted effect of over 15% in size)
Summary of the method: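 MDA-kb2 cells carrying MMTV-luciferase (AR/GR responsive), 3,000 cells/well, co-treated with 3.0 uM nilutamide final. Compounds at 15 concentrations, 16 hr at 37C without CO2. Luciferase luminescence read after 30 min with ONE-Glo.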
% is scaled to controls: 0 for no effect and ±100 for the full control effect.

Thyrotropin receptor (Homo sapiens), sequence (P16473 whole entry, looked up): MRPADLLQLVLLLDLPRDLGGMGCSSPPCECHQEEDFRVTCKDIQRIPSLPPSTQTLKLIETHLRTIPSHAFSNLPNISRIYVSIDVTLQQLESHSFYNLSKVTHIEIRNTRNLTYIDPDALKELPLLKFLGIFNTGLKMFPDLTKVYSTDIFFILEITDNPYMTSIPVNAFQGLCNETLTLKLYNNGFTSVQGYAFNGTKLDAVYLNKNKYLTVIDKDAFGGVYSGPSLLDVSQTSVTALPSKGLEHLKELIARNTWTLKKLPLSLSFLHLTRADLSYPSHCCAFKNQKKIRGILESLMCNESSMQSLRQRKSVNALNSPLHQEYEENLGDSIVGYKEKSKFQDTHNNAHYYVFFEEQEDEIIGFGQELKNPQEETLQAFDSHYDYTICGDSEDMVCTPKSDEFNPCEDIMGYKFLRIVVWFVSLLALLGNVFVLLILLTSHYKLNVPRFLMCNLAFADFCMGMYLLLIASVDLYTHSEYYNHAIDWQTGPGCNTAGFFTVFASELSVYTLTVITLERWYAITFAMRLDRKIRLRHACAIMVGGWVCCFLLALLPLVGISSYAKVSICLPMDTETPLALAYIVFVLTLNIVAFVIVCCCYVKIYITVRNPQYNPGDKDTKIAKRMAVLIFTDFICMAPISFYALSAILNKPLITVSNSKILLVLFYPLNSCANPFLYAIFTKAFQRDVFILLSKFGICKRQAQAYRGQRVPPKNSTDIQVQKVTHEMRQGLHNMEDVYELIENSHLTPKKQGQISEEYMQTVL
Progesterone receptor (Homo sapiens), sequence (P06401 whole entry, looked up): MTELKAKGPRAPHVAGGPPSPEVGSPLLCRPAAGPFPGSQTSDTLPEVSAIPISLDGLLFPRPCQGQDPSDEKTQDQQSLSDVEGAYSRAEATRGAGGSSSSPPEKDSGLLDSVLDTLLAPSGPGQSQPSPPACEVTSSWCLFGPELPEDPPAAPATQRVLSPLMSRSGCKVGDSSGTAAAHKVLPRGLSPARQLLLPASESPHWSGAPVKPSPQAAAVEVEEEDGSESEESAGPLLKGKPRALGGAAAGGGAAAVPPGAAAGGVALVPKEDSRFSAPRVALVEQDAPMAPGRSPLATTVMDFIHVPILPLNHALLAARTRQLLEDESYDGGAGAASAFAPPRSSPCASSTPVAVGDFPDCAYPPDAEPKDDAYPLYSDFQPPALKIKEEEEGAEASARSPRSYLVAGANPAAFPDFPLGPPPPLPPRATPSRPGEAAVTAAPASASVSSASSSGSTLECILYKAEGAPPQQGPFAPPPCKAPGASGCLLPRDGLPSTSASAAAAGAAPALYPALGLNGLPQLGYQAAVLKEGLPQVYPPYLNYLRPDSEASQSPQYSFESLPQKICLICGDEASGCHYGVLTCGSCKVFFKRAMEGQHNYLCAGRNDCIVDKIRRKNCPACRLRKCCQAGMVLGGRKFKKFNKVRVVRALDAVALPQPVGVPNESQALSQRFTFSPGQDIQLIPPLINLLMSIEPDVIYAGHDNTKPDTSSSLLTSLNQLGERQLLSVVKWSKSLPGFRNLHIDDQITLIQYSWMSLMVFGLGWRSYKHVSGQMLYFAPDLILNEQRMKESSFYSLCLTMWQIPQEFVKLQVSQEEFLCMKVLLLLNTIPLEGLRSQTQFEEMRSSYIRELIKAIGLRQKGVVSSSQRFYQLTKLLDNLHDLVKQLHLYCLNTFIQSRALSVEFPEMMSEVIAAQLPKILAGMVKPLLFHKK
Androgen receptor (Homo sapiens), sequence (P10275 whole entry, looked up): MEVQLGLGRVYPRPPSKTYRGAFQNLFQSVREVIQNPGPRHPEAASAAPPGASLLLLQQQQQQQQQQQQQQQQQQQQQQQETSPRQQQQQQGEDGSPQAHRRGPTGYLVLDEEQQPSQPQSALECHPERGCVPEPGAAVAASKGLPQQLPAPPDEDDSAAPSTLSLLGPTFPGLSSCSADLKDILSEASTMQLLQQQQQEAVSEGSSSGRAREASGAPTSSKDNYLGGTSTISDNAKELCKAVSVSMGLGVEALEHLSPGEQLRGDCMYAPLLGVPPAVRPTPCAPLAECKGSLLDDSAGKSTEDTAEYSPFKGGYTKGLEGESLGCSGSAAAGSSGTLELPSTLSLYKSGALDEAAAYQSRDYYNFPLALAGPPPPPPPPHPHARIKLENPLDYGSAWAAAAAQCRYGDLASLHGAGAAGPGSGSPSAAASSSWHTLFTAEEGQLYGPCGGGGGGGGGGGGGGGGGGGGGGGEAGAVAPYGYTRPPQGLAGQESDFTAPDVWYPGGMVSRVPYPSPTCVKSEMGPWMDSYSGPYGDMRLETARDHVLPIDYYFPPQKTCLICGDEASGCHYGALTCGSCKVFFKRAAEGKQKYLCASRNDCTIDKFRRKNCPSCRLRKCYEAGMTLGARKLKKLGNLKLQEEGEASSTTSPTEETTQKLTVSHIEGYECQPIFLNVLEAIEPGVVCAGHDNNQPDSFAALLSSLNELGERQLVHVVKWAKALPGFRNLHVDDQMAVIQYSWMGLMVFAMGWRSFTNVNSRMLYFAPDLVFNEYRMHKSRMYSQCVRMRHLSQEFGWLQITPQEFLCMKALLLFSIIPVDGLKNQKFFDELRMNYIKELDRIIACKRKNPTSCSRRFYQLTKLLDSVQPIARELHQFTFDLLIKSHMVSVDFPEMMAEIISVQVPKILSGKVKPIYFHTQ
Estrogen receptor (Homo sapiens), sequence (P03372 whole entry, looked up): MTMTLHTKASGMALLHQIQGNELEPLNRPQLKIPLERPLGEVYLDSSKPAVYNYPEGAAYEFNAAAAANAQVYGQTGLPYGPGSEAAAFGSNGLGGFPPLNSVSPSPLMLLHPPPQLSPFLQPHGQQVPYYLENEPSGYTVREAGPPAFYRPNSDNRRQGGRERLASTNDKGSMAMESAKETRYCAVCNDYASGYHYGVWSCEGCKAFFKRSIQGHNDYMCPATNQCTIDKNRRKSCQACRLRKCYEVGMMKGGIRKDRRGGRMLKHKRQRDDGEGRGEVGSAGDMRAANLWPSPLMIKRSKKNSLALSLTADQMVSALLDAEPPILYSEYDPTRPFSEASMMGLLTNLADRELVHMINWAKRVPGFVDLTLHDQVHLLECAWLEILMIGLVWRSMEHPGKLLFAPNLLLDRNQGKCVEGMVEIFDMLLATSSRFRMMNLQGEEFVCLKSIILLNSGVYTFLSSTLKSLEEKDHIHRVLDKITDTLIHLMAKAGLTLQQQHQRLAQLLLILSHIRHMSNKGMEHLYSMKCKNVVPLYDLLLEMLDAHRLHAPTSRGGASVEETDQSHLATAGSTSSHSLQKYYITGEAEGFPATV
Estrogen receptor beta (Homo sapiens), sequence (Q92731 whole entry, looked up): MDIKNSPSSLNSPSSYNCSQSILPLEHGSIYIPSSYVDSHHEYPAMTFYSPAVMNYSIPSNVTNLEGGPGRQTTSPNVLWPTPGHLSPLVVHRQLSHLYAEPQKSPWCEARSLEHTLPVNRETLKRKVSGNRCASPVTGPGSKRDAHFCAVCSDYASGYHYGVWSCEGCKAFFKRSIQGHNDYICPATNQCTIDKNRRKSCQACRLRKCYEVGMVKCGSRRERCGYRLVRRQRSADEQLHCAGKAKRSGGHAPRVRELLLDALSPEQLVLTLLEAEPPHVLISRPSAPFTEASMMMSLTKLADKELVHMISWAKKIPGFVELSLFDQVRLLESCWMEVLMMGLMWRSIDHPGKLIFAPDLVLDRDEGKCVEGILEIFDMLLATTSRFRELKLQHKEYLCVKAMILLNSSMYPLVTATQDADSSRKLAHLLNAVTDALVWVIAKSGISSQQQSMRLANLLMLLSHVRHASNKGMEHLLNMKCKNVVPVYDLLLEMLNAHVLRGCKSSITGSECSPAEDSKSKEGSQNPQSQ
Thyrotropin-releasing hormone receptor (Homo sapiens), sequence (P34981 whole entry, looked up): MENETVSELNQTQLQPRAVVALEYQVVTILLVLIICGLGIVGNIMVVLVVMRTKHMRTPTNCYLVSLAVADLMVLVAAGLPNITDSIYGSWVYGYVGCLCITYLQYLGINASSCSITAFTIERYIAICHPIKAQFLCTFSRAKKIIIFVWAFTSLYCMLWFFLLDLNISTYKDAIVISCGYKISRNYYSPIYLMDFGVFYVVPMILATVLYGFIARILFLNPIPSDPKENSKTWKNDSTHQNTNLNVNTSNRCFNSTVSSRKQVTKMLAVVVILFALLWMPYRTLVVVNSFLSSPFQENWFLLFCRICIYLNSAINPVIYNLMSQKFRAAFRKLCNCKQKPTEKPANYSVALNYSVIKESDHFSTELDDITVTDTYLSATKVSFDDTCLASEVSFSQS

CCCCCOC(=O)CCCCC
inactive: outcome [1] | Potency [2] | Potency [3] | Potency [4] | Potency [5] | Potency [6] | Potency [7] | Potency [8] | Potency [9] | Potency [10] | Potency [11] | outcome [12] | outcome [13] | outcome [14]

CCCCCSCCCCC
inactive: outcome [1] | Potency [2] | Potency [3] | Potency [4] | Potency [5] | outcome [15] | Potency [16] | Potency [6] | Potency [7] | Potency [9] | Potency [11] | outcome [12] | outcome [13]

C[C@](N)(Cc1ccc(O)cc1)C(=O)O
inactive: activity change [1] -0.726% [at 8.39 µM] | activity change, negative = cytotoxicity [2] -1.36% [at 8.39 µM] | activity change, negative = cytotoxicity [3] 14.6% [at 8.39 µM] | activity change, negative = cytotoxicity [4] 4.19% [at 8.39 µM] | activation [5] 1.12% [at 8.39 µM] | cAMP activity change [15] 3.57% [at 8.39 µM] | activity change, negative = inhibition [16] 1.98% [at 8.39 µM] | activation [7] -0.125% [at 8.39 µM] | activity change, negative = inhibition [8] 12.2% [at 8.39 µM] | activity change, negative = cytotoxicity [9] 2.75% [at 8.39 µM] | activity change, negative = cytotoxicity [10] 2.57% [at 8.39 µM] | viability change, negative = cytotoxic [11] 15.7% [at 6.97 µM] | activity change, negative = cytotoxicity [12] 0.568% [at 6.97 µM] | activation [13] 2.67% [at 6.97 µM]

CCOC(=O)C(=O)OCC
inactive: outcome [1] | outcome [17] | Potency [2] | Potency [3] | Potency [4] | Potency [5] | outcome [15] | Potency [16] | Potency [6] | Potency [7] | Potency [8] | Potency [9] | Potency [10] | Potency [11] | outcome [12] | outcome [13]

CCOC(=O)CC(C)=O
inactive: outcome [1] | Potency [2] | Potency [3] | Potency [4] | outcome [15] | Potency [16] | Potency [6] | Potency [7] | Potency [8] | Potency [9] | Potency [10] | Potency [11] | outcome [12] | outcome [13]

OCCCC1CCCCC1
inactive: outcome [1] | outcome [17] | Potency [2] | Potency [3] | Potency [4] | Potency [5] | outcome [15] | Potency [16] | Potency [6] | Potency [7] | Potency [8] | Potency [9] | Potency [10] | Potency [11] | outcome [12] | outcome [13] | outcome [14]

O=S(O)CO
inactive: outcome [1] | outcome [18] | Potency [3] | Potency [19] | Potency [4] | Potency [5] | outcome [15] | Potency [16] | Potency [6] | Potency [7] | Potency [8] | Potency [9] | Potency [10] | Potency [11] | outcome [12] | outcome [13] | outcome [14]

O=Cc1cccc([N+](=O)[O-])c1
inactive: outcome [1] | Potency [2] | Potency [3] | Potency [4] | Potency [5] | outcome [15] | Potency [16] | Potency [6] | Potency [7] | Potency [9] | Potency [11] | outcome [12] | outcome [13] | outcome [14]

c1ccc(CC2=NCCN2)cc1
inactive: outcome [1] | outcome [17] | Potency [3] | Potency [4] | Potency [5] | outcome [15] | Potency [16] | Potency [6] | Potency [7] | Potency [8] | Potency [9] | Potency [11] | outcome [12] | outcome [13] | outcome [14]

O=C(c1ccccc1)C1CCCCC1
inactive: outcome [1] | Potency [3] | Potency [19] | Potency [4] | Potency [5] | outcome [15] | Potency [16] | Potency [6] | Potency [7] | Potency [8] | Potency [9] | Potency [10] | Potency [11] | outcome [12] | outcome [13] | outcome [14]

N=C(N)c1ccc2cc(OC(=O)c3ccc(N=C(N)N)cc3)ccc2c1
inactive: outcome [1] | Potency [2] | Potency [3] | Potency [19] | Potency [4] | Potency [5] | Potency [6] | Potency [7] | Potency [9] | Potency [10] | Potency [11] | outcome [12] | outcome [13] | outcome [14]

NCCCNCCSP(=O)(O)O
inactive: activity change [1] -0.244% [at 8.39 µM] | activation [17] -1.24% [at 8.39 µM] | activity change, negative = cytotoxicity [3] 0.895% [at 8.39 µM] | activity change, negative = cytotoxicity [4] 1.8% [at 8.39 µM] | activation [5] -0.349% [at 8.39 µM] | cAMP activity change [15] -0.261% [at 8.39 µM] | activity change, negative = inhibition [16] -3.62% [at 8.39 µM] | activity change, negative = cytotoxicity [6] -0.352% [at 8.39 µM] | activity change, negative = cytotoxicity [9] 1.3% [at 8.39 µM] | activity change, negative = cytotoxicity [10] 17.5% [at 8.39 µM] | viability change, negative = cytotoxic [11] 10.3% [at 6.97 µM] | activity change, negative = cytotoxicity [12] -10% [at 6.97 µM] | activation [13] 0.256% [at 6.97 µM] | activity, negative = inhibition [14] 2.65% [at 4.65 µM]

C=COCC1CCC(CO)CC1 (configuration not stated)
inactive: outcome [1] | Potency [3] | Potency [4] | Potency [5] | outcome [15] | Potency [16] | Potency [7] | Potency [8] | Potency [9] | Potency [10] | Potency [11] | outcome [12] | outcome [13] | outcome [14]
